Results taken from PubChem BioAssay (EPA / NIEHS).
Where “and” joins values, the source holds several entries; their conditions need not be identical. Identical values can stand only once. Results filed as inconclusive are left out. Calls of active or inactive are those of the source. The calls were made as follows: active = hit-call score of the fitted dose curve at least 0.9, where 1 is the maximum; inconclusive = response in the unintended direction; inactive = score below 0.9.

Tests used:
[1] = target: human Matrix Metalloproteinase-9 (MMP9), MMP9 (gene 4318) (UniProt P14780); assay: NVS_ENZ_hMMP9: NovaScreen (NVS) Enzymatic Assay for human Matrix Metalloproteinase-9 (MMP9) (AID 2283190);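 also: cell-free recombinant MMP9 protease activity read by fluorescent substrate signal; active means inhibition seen as loss of fluorescence signal versus DMSO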
Procedure, shortened: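 Inhibition was scored as loss of fluorescence signal against DMSO controls. The recombinant protease was exposed to chemicals for 1 hour before reading; initial testing used 25 uM in duplicate.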

[2] = target: human Phosphodiesterase 10 (PDE10), PDE10A (gene 10846) (UniProt Q9Y233); assay: NVS_ENZ_hPDE10: NovaScreen (NVS) Enzymatic Assay for human Phosphodiesterase 10 (PDE10) (AID 2283195)
Sequence of human Phosphodiesterase 10 (PDE10), PDE10A (gene 10846) (Q9Y233 whole entry, looked up): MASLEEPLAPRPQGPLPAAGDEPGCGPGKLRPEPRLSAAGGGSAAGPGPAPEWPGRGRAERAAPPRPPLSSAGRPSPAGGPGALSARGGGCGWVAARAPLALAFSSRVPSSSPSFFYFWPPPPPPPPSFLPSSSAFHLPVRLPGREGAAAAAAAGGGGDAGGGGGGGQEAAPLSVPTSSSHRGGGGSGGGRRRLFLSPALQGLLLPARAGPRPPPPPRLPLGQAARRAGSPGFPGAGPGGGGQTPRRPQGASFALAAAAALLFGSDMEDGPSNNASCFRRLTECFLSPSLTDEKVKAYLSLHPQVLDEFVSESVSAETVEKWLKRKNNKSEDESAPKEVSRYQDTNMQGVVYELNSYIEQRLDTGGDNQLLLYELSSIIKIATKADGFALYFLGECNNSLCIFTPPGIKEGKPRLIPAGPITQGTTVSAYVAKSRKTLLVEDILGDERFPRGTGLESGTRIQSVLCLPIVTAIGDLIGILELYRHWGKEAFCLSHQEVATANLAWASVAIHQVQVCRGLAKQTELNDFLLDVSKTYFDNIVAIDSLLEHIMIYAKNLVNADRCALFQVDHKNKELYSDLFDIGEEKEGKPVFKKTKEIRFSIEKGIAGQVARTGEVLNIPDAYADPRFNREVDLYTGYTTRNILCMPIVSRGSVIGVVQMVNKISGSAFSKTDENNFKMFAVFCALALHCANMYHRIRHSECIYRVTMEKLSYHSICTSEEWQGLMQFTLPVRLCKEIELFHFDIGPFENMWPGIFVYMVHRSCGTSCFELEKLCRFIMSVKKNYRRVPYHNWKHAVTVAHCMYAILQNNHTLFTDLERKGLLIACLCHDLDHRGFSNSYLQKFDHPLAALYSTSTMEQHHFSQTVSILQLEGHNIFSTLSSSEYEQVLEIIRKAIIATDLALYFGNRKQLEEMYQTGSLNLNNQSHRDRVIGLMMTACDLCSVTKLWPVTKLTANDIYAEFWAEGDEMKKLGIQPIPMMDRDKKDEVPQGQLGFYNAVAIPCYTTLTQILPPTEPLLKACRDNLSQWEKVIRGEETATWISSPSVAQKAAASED
Procedure, shortened: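 Recombinant human PDE10 with fluorescent substrate, 1 h, product separated by electrophoretic mobility shift. Loss of enzyme activity fitted against DMSO; initial screen 25 uM in duplicate, actives run to 50 uM maximum.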

[3] = target: human NIMA (Never In Mitosis Gene A)-Related Kinase 2 (NEK2), NEK2 (gene 4751) (UniProt P51955); assay: NVS_ENZ_hNEK2: NovaScreen (NVS) Enzymatic Assay for human NIMA (Never In Mitosis Gene A)-Related Kinase 2 (NEK2) (AID 2283188)
Procedure, shortened: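 Cell-free NEK2 enzyme activity after 1 h exposure, read by fluorescence with electrophoretic mobility shift separating substrate and product. Primary screen in duplicate at 25 uM; actives then run as concentration series. Loss of signal versus DMSO scored.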

[4] = target: human p21 Activated Kinase 4 (PAK4), PAK4 (gene 10298) (UniProt O96013); assay: NVS_ENZ_hPAK4: NovaScreen (NVS) Enzymatic Assay for human p21 Activated Kinase 4 (PAK4) (AID 2283189)
Sequence of human p21 Activated Kinase 4 (PAK4), PAK4 (gene 10298) (O96013 whole entry, looked up): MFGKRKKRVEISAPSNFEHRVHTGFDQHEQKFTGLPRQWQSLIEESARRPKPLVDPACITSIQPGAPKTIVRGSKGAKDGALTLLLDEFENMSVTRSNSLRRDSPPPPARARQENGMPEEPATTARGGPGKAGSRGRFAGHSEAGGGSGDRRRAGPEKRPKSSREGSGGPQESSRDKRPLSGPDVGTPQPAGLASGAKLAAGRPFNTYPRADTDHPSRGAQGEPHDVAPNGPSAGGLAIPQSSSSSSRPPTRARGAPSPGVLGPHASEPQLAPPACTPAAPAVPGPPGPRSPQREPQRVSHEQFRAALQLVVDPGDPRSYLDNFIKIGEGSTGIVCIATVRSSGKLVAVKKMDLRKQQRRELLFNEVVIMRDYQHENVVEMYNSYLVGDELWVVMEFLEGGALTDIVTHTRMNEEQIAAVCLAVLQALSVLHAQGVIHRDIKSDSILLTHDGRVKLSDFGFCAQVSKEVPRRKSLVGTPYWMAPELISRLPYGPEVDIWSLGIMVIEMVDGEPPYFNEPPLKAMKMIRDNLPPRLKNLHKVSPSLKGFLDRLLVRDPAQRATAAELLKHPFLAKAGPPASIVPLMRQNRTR
Procedure, shortened: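 Cell-free recombinant human PAK4 activity assay; fluorescent substrate and product separated by electrophoretic mobility shift, read 1 h after dosing. Initially tested in duplicate at 25 uM, relative to DMSO baseline.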

[5] = target: human Phosphatase and Tensin Homolog (PTEN), PTEN (gene 5728) (UniProt P60484); assay: NVS_ENZ_hPTEN: NovaScreen (NVS) Enzymatic Assay for human Phosphatase and Tensin Homolog (PTEN) (AID 2283203)
Sequence of human Phosphatase and Tensin Homolog (PTEN), PTEN (gene 5728) (P60484 whole entry, looked up): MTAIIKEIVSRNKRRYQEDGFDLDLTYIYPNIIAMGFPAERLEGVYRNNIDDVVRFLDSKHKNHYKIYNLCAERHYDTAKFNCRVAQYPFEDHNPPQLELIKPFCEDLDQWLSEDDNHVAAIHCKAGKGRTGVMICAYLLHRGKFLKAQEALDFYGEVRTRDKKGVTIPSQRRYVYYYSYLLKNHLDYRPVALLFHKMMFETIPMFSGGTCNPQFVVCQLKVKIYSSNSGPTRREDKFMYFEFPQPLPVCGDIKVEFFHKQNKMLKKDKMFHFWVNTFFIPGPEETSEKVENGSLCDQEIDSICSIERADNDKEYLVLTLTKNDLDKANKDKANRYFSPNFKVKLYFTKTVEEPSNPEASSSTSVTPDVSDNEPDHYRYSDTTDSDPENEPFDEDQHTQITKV
Procedure, shortened: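 Cell-free recombinant human PTEN with fluorescent substrate; product separated by electrophoretic mobility shift and read by fluorescence 1 h after dosing. Primary screen in duplicate at 25 uM, actives followed in concentration series versus DMSO.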

[6] = target: Tyrosine-protein phosphatase non-receptor type 12 (Homo sapiens) (UniProt Q05209); assay: NVS_ENZ_hPTPN12: NovaScreen (NVS) Enzymatic Assay for human Protein Tyrosine Phosphatase Non-receptor Type 12 (PTPN12) (AID 2283204)
Sequence of Tyrosine-protein phosphatase non-receptor type 12 (Homo sapiens) (Q05209 whole entry, looked up): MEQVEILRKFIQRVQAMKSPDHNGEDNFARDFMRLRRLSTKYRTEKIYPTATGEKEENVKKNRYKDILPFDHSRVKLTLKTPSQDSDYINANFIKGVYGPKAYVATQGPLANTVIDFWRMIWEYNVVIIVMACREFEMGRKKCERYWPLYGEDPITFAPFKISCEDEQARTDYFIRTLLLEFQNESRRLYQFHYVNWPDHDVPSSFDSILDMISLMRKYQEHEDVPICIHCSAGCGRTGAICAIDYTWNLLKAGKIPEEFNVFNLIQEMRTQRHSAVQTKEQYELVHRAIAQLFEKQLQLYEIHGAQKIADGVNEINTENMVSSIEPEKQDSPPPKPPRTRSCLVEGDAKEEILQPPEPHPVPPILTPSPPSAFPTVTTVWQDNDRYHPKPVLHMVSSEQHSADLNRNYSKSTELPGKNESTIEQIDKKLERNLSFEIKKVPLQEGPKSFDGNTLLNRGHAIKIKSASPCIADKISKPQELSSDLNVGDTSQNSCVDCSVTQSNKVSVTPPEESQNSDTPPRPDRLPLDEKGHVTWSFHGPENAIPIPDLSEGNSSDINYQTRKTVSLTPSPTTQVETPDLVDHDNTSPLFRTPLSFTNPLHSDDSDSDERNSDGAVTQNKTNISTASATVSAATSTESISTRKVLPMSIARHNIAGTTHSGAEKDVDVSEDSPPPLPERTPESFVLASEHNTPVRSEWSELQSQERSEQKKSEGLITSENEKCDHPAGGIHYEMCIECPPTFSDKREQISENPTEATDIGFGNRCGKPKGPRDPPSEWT
Procedure, shortened: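 Single-concentration duplicates (25 uM) preceded singleton concentration-response up to 50 uM for chemicals passing threshold. Cell-free recombinant PTPN12 activity was read 1.33 h after dosing via fluorescence after mobility-shift separation; loss of signal versus DMSO.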

[7] = target: human Phosphodiesterase 5 (PDE5), PDE5A (gene 8654) (UniProt O76074); assay: NVS_ENZ_hPDE5: NovaScreen (NVS) Enzymatic Assay for human Phosphodiesterase 5 (PDE5) (AID 2283194)
Procedure, shortened: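 Recombinant human PDE5 with specific substrate, read 1 h after dosing by fluorescence with electrophoretic mobility-shift separation of substrate and product. Initial single-concentration duplicate screen at 25 uM, actives followed in concentration series; loss of activity versus DMSO.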

[8] = target: cAMP-dependent protein kinase catalytic subunit alpha (Homo sapiens) (UniProt P17612); assay: NVS_ENZ_hPKA: NovaScreen (NVS) Enzymatic Assay for human Protein Kinase A (PKA) (AID 2283192)
Procedure, shortened: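 Recombinant human PKA with specific fluorescent substrate, product separated by electrophoretic mobility shift, read 1 h after dosing. Primary screen at 25 uM in duplicate; actives then run in concentration-response up to 50 uM, activity relative to DMSO.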

[9] = target: human Protein Tyrosine Phosphatase Non-receptor Type 2 (PTPN2), PTPN2 (gene 5771) (UniProt P17706); assay: NVS_ENZ_hPTPN2: NovaScreen (NVS) Enzymatic Assay for human Protein Tyrosine Phosphatase Non-receptor Type 2 (PTPN2) (AID 2283207)
Procedure, shortened: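 Cell-free recombinant enzyme with fluorescent substrate, product separated by electrophoretic mobility shift; read 1 h after dosing. Primary screen single concentration (25 uM) in duplicate; actives followed in concentration series; loss of signal versus DMSO.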

[10] = target: Tyrosine-protein phosphatase non-receptor type 11 (Homo sapiens) (UniProt Q06124); assay: NVS_ENZ_hPTPN11: NovaScreen (NVS) Enzymatic Assay for human Protein Tyrosine Phosphatase Non-receptor Type 11 (PTPN11) (AID 2283202)
Procedure, shortened: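 Recombinant human PTPN11 activity on a fluorescent substrate, with substrate/product separated by electrophoretic mobility shift; read 0.5 h after dosing, loss of signal vs DMSO. Duplicate 25 uM screen, then concentration-response up to 50 uM.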

[11] = target: human Protein Tyrosine Phosphatase Receptor Type B (PTPRB), PTPRB (gene 5787) (UniProt P23467); assay: NVS_ENZ_hPTPRB: NovaScreen (NVS) Enzymatic Assay for human Protein Tyrosine Phosphatase Receptor Type B (PTPRB) (AID 2283211)
Sequence of human Protein Tyrosine Phosphatase Receptor Type B (PTPRB), PTPRB (gene 5787) (P23467 whole entry, looked up): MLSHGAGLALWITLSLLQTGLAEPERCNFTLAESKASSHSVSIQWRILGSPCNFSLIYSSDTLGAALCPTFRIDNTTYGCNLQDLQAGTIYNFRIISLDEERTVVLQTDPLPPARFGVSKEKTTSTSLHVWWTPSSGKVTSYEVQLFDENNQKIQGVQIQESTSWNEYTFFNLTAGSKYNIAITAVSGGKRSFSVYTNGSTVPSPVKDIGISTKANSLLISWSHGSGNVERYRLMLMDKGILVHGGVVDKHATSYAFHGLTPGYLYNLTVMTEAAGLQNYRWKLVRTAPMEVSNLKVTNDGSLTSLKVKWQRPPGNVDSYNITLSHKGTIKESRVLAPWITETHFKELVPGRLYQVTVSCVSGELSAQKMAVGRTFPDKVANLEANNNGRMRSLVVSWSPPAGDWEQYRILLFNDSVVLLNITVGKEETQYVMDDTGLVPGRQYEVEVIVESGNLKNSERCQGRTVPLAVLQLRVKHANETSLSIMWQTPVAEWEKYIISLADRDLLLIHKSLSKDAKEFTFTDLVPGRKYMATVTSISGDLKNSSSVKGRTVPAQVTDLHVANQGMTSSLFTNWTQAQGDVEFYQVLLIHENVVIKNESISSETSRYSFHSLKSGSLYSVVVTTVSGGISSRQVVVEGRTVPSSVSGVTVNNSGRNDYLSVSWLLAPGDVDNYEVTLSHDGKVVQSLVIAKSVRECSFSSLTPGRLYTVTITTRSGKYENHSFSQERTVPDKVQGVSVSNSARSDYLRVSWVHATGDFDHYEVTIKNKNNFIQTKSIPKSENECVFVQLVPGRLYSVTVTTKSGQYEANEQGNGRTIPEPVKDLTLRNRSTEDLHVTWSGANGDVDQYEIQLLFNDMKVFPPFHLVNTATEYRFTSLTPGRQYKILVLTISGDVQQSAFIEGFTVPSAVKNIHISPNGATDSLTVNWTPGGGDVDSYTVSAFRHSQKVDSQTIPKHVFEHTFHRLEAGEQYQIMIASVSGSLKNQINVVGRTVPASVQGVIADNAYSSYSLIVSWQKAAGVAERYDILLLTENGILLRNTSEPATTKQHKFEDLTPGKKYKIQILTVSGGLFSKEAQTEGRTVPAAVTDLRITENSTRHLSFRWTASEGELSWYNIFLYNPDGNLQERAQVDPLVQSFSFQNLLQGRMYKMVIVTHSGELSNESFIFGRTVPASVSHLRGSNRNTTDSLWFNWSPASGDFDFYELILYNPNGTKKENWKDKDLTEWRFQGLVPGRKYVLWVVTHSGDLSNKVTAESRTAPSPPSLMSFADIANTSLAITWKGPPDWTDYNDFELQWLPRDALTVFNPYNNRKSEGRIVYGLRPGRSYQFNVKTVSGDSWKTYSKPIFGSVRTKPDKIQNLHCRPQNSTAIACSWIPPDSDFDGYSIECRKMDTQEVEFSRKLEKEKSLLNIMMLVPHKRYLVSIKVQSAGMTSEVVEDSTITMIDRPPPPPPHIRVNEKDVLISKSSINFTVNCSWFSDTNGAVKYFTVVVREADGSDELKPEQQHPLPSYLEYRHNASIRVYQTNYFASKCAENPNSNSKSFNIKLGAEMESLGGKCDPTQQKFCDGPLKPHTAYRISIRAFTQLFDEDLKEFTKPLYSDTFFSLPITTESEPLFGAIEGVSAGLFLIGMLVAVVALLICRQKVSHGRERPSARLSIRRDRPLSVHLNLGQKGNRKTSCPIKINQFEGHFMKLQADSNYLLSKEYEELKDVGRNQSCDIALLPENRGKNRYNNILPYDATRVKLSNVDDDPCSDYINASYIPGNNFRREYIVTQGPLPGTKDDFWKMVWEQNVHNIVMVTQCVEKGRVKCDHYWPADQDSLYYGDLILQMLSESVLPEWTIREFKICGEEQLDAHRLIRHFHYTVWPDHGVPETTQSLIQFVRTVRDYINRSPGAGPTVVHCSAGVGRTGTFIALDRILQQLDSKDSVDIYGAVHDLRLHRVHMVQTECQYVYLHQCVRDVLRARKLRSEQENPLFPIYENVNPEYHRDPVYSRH
Procedure, shortened: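 Recombinant human PTPRB with a fluorescent substrate, product separated by electrophoretic mobility shift; read 1 h after dosing. Primary screen in duplicate at 25 uM; actives then retested in concentration series; loss of signal versus DMSO.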

[12] = target: Serine/threonine-protein phosphatase PP1-alpha catalytic subunit (Homo sapiens) (UniProt P62136); assay: NVS_ENZ_hPPP1CA: NovaScreen (NVS) Enzymatic Assay for human Protein Phosphatase 1 Aatalytic subunit Alpha (PPP1CA) (AID 2283200)
Procedure, shortened: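 Recombinant enzyme activity read by fluorescence with electrophoretic mobility shift separating substrate from product, 1.33 h after dosing; loss of signal vs DMSO baseline. Primary screen in duplicate at 25 uM; actives retested in concentration-response up to 50 uM.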

[13] = target: human Protein Tyrosine Phosphatase Non-receptor Type 6 (PTPN6), PTPN6 (gene 5777) (UniProt P29350); assay: NVS_ENZ_hPTPN6: NovaScreen (NVS) Enzymatic Assay for human Protein Tyrosine Phosphatase Non-receptor Type 6 (PTPN6) (AID 2283210)
Procedure, shortened: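 Cell-free assay with recombinant PTPN6 expressed in SF9 cells, fluorescent substrate, product separated from substrate by electrophoretic mobility shift; read 1.33 hours after dosing. Primary screen in duplicate at 25 uM, actives retested in concentration series; DMSO baseline.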

In the case of `BrCCCCBr`, the AC50 [1] is reported as 15.3 µM (active) and the AC50 [2] is reported as 4.81 µM (active).
For `Clc1cccc(Cl)c1Cl`, the outcome [3] was “inactive”, the outcome [4] was “inactive” and the outcome [5] was “inactive”. The outcome [6] was “inactive”.
For `Oc1c(Cl)cc(Cl)cc1Cl`, the outcome [7] was “inactive”.
`O=c1oc2ccccc2c(O)c1C(CC(O)c1ccc(-c2ccc(Br)cc2)cc1)c1ccccc1` (stereo unspecified) was tested, and the AC50 [1] was 0.436 µM (active) and the outcome [2] was “inactive”.
With `CN(C)C(=S)S` the outcome [4] was “inactive”, the outcome [8] was “inactive” and the outcome [5] was “inactive”.
With `CCCCCCCCCCCCOS(=O)(=O)O` the outcome [4] was “inactive”, the AC50 [5] was 21.6 µM (active) and the outcome [9] was “inactive”.
With `COc1nn(C(=O)NS(=O)(=O)c2ccccc2OC(F)(F)F)c(=O)n1C` the AC50 [4] was 17.4 µM (active), the AC50 [10] was 13.3 µM (active) and the AC50 [5] was 9.29 µM (active). For the same compound, the AC50 [6] was 5.64 µM (active) and the AC50 [11] was 6.08 µM (active).
For `CC1(C)[C@H](C(=O)O[C@H](C#N)c2cccc(Oc3ccccc3)c2)[C@@H]1/C=C(\Cl)C(F)(F)F`, the AC50 [1] was 7.08 µM (active), the outcome [7] was “inactive” and the outcome [2] was “inactive”.
With `OC[P+](CO)(CO)CO` the AC50 [1] was 1.27 µM (active) and 3.16 µM (active) and the AC50 [2] was 9.04 µM (active).
In the case of `CC(C)(c1ccccc1)c1cc(-n2nc3ccccc3n2)c(O)c(C(C)(C)c2ccccc2)c1`, the AC50 [1] is reported as 1.24 µM (active).
In the case of `CC(C)(C#N)N=NC(C)(C)C#N`, the AC50 [1] is reported as 6.44 µM (active).
For `[Cl][Sn]([c]1ccccc1)([c]1ccccc1)[c]1ccccc1`, the outcome [1] was “inactive”.
`COC(=O)Nc1cccc(OC(=O)Nc2cccc(C)c2)c1` was tested, and the outcome [7] was “inactive”.
`COc1ccccc1N` was tested, and the AC50 [12] was 14.8 µM (active) and the AC50 [13] was 22.6 µM (active).
In the case of `O=C1c2ccccc2C(=O)C1C(=O)C(c1ccccc1)c1ccc(Cl)cc1` (stereo unspecified), the AC50 [10] is reported as 9.45 µM (active), the AC50 [6] is reported as 20 µM (active) and the AC50 [11] is reported as 14.7 µM (active).
With `Oc1cc(Cl)c(Cl)cc1Cl` the outcome [13] was “inactive”.
In the case of `O=C(CBr)c1ccc(O)cc1`, the outcome [11] is reported as “inactive”.
